TDP-43 rescue – qHTS of TDP-43 Inhibitors: NCGC Sytravon Library Screen. yeast TDP-43 toxicity rescue, BacTiter-Glo growth, 24 h. Potency, µM (top dose mostly 46.1 µM), most hits filed as activators. 45,000 tested, 0.45% active. AID 1347073, 2019; active means well fitted activation curve with a large enough effect; further: 0% is about no effect; nearly all actives have a fitted effect of over 55% in size
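TDP-43-expressing yeast, pregrown in raffinose, seeded at OD600 0.02 in galactose medium with compound for 24 hr at 30 deg C. Growth read by BacTiter-Glo luminescence, so rescue of toxicity appears as activation.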
Active calls of the source: *. Shown is part of a subset that was picked to be rich in hits. Potency means the concentration at half of the fitted maximal effect.

What do the screens show for `CC(=O)c1ccccc1NC(=O)CN1C(=O)NC2(CCCCCCC2)C1=O`?
TDP-43 rescue: inactive

Results for O=C(NCCCN=C1NS(=O)(=O)c2ccccc21)c1ccc(Cl)cc1 ?
TDP-43 rescue: inactive

How did Cc1ccc(S(=O)(=O)NCC2CCC(C(=O)NC3CCCCC3)CC2)cc1 (configuration not stated) do in these assays?
TDP-43 rescue: inactive

How did CCCCC(=O)N(C)c1c(C)nc2ccc(C(=O)N3CCN(C(=O)c4ccco4)CC3)cn12 do in these assays?
TDP-43 rescue: inactive

Results for CN(C)C(CNC(=O)c1ccc(-c2ccccc2)cc1)c1ccccc1 (configuration not stated) ?
TDP-43 rescue: inactive

How did CC(C)n1nccc1NC(=O)COC(=O)c1ccc(NC(N)=O)cc1 do in these assays?
TDP-43 rescue: inactive

Results for N#Cc1nc(-c2ccc(OCc3ccccc3)cc2)oc1NCc1ccco1 ?
TDP-43 rescue: inactive

How did Oc1ccc(N2CCN(c3ccnc4cc(Cl)ccc34)CC2)cc1 do in these assays?
TDP-43 rescue: inactive

Results for CN(CC1COc2ccccc2O1)C(=S)Nc1ccccc1F (configuration not stated) ?
TDP-43 rescue: 11.2µM*

How did CC1(C(=O)NS(=O)(=O)Cc2cccc(Cl)c2)CCN1C(=O)C/C=C/c1ccccc1 (configuration not stated) do in these assays?
TDP-43 rescue: inactive

Results for CCOC(=O)c1nc(-c2ccccc2)oc1N1CCOCC1 ?
TDP-43 rescue: inactive

What do the screens show for `O=C(Cc1cn(-c2ccccc2)nc1-c1ccccc1)N1CCCCC1`?
TDP-43 rescue: inactive

What do the screens show for `COc1cc(/C=C2\C(=O)ON=C2c2ccccc2)cc(OC)c1OC`?
TDP-43 rescue: 11.2µM*

How did COc1ccc(-c2csc(NC(=O)C3=NN(c4ccccc4)C(=O)CC3)n2)cc1 do in these assays?
TDP-43 rescue: inactive

What do the screens show for `O=C(NCc1cccnc1)c1csc([C@@H]2O[C@H](CO)[C@H](O)[C@H](O)[C@H]2O)n1`?
TDP-43 rescue: inactive

How did O=C(CN1C(=O)NC2(CCCc3ccccc32)C1=O)c1ccc(F)c(F)c1 (configuration not stated) do in these assays?
TDP-43 rescue: inactive

How did N#C/C(=C\c1ccccc1)C(=O)N1CCN(c2ccccc2F)CC1 do in these assays?
TDP-43 rescue: inactive

Results for O=C(CC12CC3CC(CC(C3)C1)C2)NCC(c1ccc(F)cc1)N1CCOCC1 (configuration not stated) ?
TDP-43 rescue: inactive

How did CC(=O)c1ccc(NC(=O)CSc2nnc(-c3ccco3)o2)cc1 do in these assays?
TDP-43 rescue: inactive

How did COc1ccc(C(C)(O)c2nc(-c3ccc4c(c3)OCO4)cs2)cc1 (configuration not stated) do in these assays?
TDP-43 rescue: 12.6µM*

What do the screens show for `COC(=O)c1c(NC(=O)CSc2ncnc3ccccc23)sc(C)c1C`?
TDP-43 rescue: inactive

How did CC1CCCN(C(=O)COC(=O)Cc2c(F)cccc2Cl)C1 (configuration not stated) do in these assays?
TDP-43 rescue: inactive

What do the screens show for `O=C(Nc1ccc(Cl)c(C(F)(F)F)c1)C1Cc2c(-c3ccc4c(c3)OCO4)ccnc2O1` (configuration not stated)?
TDP-43 rescue: inactive

How did CN(Cc1nc2ccccc2c(=O)[nH]1)C(=O)C1CC(=O)N(c2cccc3ccccc23)C1 (configuration not stated) do in these assays?
TDP-43 rescue: inactive

How did Cc1ccc(C)c(C(=O)COC(=O)CN2C(=O)C3C4CCC(C4)C3C2=O)c1 (configuration not stated) do in these assays?
TDP-43 rescue: inactive

What do the screens show for `COc1ccc(NC(=O)c2cccc3c(-c4cccnc4)coc23)cc1`?
TDP-43 rescue: 10µM*

What do the screens show for `COc1ccc2nc(NC(=O)Nc3ccccc3OC)sc2c1`?
TDP-43 rescue: inactive

Results for CC1CCCC(NC(=O)COC(=O)c2ccc([N+](=O)[O-])o2)C1C (configuration not stated) ?
TDP-43 rescue: 12.6µM*

Results for OCCN1CCN(c2ncnc3c2ncn3[C@H]2CN(Cc3cccs3)C[C@@H](CO)O2)CC1 ?
TDP-43 rescue: inactive

How did O=C(NCC1CC1)c1cccc2c(-c3ccc(F)c(F)c3)coc12 do in these assays?
TDP-43 rescue: 22.4µM*

How did Cn1cc(-c2ccc(C(=O)NCc3cccc(Cl)c3)c3occc23)cn1 do in these assays?
TDP-43 rescue: inactive

What do the screens show for `CCc1ccc(CNC(=O)C2CCN(S(=O)(=O)N3CCC4(CC3)OCCO4)CC2)cc1`?
TDP-43 rescue: inactive

How did Cc1cccc(N(C(=O)CNC(=O)c2ccco2)C(C(=O)NC2CCCC2)c2cccnc2)c1C (configuration not stated) do in these assays?
TDP-43 rescue: inactive

What do the screens show for `CC(C)CN(C(=O)CSc1nnnn1-c1ccccc1)c1c(N)n(CC(C)C)c(=O)[nH]c1=O`?
TDP-43 rescue: inactive

What do the screens show for `Cc1ccc([N+](=O)[O-])cc1NC(=S)NC(=O)c1cccnc1`?
TDP-43 rescue: inactive

What do the screens show for `CC(O)(c1cccc(F)c1)c1nc(-c2ccncc2)cs1` (configuration not stated)?
TDP-43 rescue: inactive

How did N/C(=N\OC(=O)Cc1ccccc1)c1ccc([N+](=O)[O-])cc1 do in these assays?
TDP-43 rescue: 11.2µM*

What do the screens show for `CN(C)C(=O)c1cn(-c2ccccc2)nc1-c1cccc([N+](=O)[O-])c1`?
TDP-43 rescue: inactive

How did Cc1cc(S(=O)(=O)Nc2nc(CN3CCOCC3)nc3sc4c(c23)CCC4)ccc1F do in these assays?
TDP-43 rescue: inactive

What do the screens show for `Cc1ccc(CSc2nnc(-c3ccco3)o2)cc1`?
TDP-43 rescue: 12.6µM*

Results for COc1cccc(C(C)(O)c2nc(-c3ccc(OC)nc3)cs2)c1 (configuration not stated) ?
TDP-43 rescue: 17.8µM*

Results for CCCOc1ccc(-c2nc(SCc3ccccc3)[nH]c(=O)c2C#N)cc1OC ?
TDP-43 rescue: inactive

Results for COc1cccc2cc(C(=O)OCC(=O)NC3CCCC(C)C3C)c(=O)oc12 (configuration not stated) ?
TDP-43 rescue: inactive

How did O=S(=O)(c1ccc2ccccc2c1)N1CCN(CCO)CC1 do in these assays?
TDP-43 rescue: inactive

What do the screens show for `C=CCNC(=O)Nc1ccc2nc(C)sc2c1`?
TDP-43 rescue: inactive

What do the screens show for `O=C(NCCOc1ccc(F)cc1)C1CCC(=O)N(CCN2CCOCC2)C1` (configuration not stated)?
TDP-43 rescue: inactive

What do the screens show for `O=C(Cc1cccs1)Nc1nc2ccccc2s1`?
TDP-43 rescue: 15.8µM*

How did CCOc1ccc(S(=O)(=O)N=C(c2ccccc2)N2CCOCC2)cc1 do in these assays?
TDP-43 rescue: inactive

How did O=C(NC(=S)NNC(=O)[C@H]1C[C@@H]1c1ccccc1)c1cccc(F)c1 do in these assays?
TDP-43 rescue: 12.6µM*

What do the screens show for `CCC(C)c1ccc(O)c(NC(=S)NC(=O)c2cccnc2)c1` (configuration not stated)?
TDP-43 rescue: 10µM*

Results for NS(=O)(=O)c1ccc(NC(=O)COC(=O)C2CC(=O)N(Cc3ccccc3)C2)cc1 (configuration not stated) ?
TDP-43 rescue: inactive

Results for CCCCOc1ccc(C(=S)N2CCC(C(N)=O)CC2)cc1 ?
TDP-43 rescue: inactive

How did O=S(=O)(c1cccc(-c2nnc(SCc3ccc(Cl)cc3)o2)c1)N1CCCCC1 do in these assays?
TDP-43 rescue: inactive

How did CC1(C(=O)NS(=O)(=O)c2cccc(C#N)c2)CCN1C(=O)C1(c2ccc(Cl)cc2)CCC1 (configuration not stated) do in these assays?
TDP-43 rescue: inactive

How did C[C@H](NC(=O)CCCn1nnc2ccccc2c1=O)C(=O)O do in these assays?
TDP-43 rescue: inactive

Results for Cc1cccc(N=Nc2cnc(N)s2)c1 ?
TDP-43 rescue: inactive

Results for COC(=O)CSc1nc(C)cc(C)c1C#N ?
TDP-43 rescue: inactive

Results for Cc1occc1C(=O)N/N=C/C(Br)=C\c1ccccc1 ?
TDP-43 rescue: inactive

Screens from PubChem BioAssay.
